A selection: hits, their analogues and other compounds. The true share with any hit is near 10%.
NPR1 antag: blocks ANP-stimulated signaling of human Npr1 receptor | HEK293 hNpr1 GloSensor cGMP, ANP-stimulated luminescence | Potency, µM (top dose mostly 46.3 µM), for the others: top-dose activity change, negative = inhibition, most hits filed as inhibitors | hit rate 1.6% among 76,000 | AID 1347048; calls by dose curve; also: nearly all actives have a fitted effect of over 60% in size
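Compound pre-incubated 30 min at room temperature on GloSensor-loaded HEK293 cells stably carrying hNpr1 and the pGS-40F cGMP biosensor. Stimulation uses hNppA at 0.1 nM final; luminescence is taken at baseline and 20 min post-agonist.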
GPT2 inhibitor: blocks human glutamate pyruvate transaminase 2 | Q8TD30 | Recombinant GPT2, coupled pyruvate oxidase/HRP Amplex Red fluorescence | Potency, µM (doses to about 57.7 µM), without a hit: at the highest dose activity change, negative = inhibition, usual class: inhibitors | hit rate 0.25% among 100,000; also: nearly all actives have a fitted effect of over 60% in size
Target sequence (Q8TD30 whole entry, looked up): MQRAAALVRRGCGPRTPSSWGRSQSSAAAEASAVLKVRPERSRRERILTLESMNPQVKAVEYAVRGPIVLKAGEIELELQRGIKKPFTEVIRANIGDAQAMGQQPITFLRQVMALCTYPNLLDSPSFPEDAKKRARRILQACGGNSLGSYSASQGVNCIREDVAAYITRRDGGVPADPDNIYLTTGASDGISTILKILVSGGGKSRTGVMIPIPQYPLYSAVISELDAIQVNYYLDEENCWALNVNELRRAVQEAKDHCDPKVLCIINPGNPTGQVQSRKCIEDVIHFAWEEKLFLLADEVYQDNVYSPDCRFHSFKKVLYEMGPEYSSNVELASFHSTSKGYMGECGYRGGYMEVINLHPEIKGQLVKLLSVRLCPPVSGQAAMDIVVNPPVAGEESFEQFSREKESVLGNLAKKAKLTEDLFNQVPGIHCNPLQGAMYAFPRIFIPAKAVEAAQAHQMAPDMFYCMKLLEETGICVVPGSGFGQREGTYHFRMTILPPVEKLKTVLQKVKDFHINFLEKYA
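Inhibition is scored from Amplex Red fluorescence generated when pyruvate oxidase and HRP act on pyruvate released by GPT2. Reactions contain 10ng/uL enzyme, 250uM a-KG and 2mM L-alanine and run 30 min at room temperature.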
HEK cytotox: kills HEK 293 cells | HEK 293 viability, ATP luminescence (CellTiter-Glo), 48-72 h | Potency, µM (highest dose often 115 µM), for the others: at the highest dose activity change, negative = cytotoxicity, usual class: inhibitors | hit rate 6.6% among 94,000 | AID 1345083; also: nearly all actives have a fitted effect of over 60% in size
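CellTiter-Glo luminescence (cellular ATP) was read after 48 or 72 hr of compound exposure at 37 degree Celsius. Cells were HEK 293 plated at 250 cells/well.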
FLuc inh: blocks purified firefly luciferase enzyme activity; P08659; Potency, µM (series often up to 115 µM), usual class: inhibitors; purified P. pyralis luciferase, luminescence, biochemical; hit rate 2.5% among 76,000; AID 1347043; also: nearly all actives have a fitted effect of over 65% in size
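Luminescence read by CCD imager after adding enzyme (10nM final) to wells holding compound, titrated in qHTS. Substrates 10uM each D-luciferin and ATP; buffer 50mM Tris acetate pH 7.5, 10mM Mg acetate, Tween-20, BSA.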
NIH3T3 tox: kills NIH 3T3 cells; NIH 3T3 viability, CellTiter-Glo ATP luminescence, 48-72 h; Potency, µM (titrated, usually from 96.7 µM), for inactives: at the top dose activity change, negative = cytotoxicity, usual class: inhibitors; hit rate 4.3% among 94,000; also: nearly all actives have a fitted effect of over 55% in size
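Cells were seeded at 400 per well, treated with pin-transferred compound, and kept 48 or 72 hr at 37 °C before CellTiter-Glo addition and luminescence imaging of cellular ATP.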
The depositor's hits bear a star; i = inactive; ? = inconclusive; . = no result shown; ! = not active in a repeat; [ ] = remark or other dose. Unless noted, calls follow the shape of the dose curve; as a rule, active = well fitted curve in the direction sought with a large enough effect; inconclusive = small, poorly fitted or top-dose-only effect, or another doubt; inactive = no such curve, though single readings can be large; an effect the other way counts as inactive or inconclusive. % is scaled to controls: 0 for no effect and ±100 for the full control effect; potency is read from the fitted curve at half-maximal effect.

SMILES	NPR1 antag	GPT2 inhibitor	HEK cytotox	FLuc inh	NIH3T3 tox
CC(C)N(Cc1cccc(N2CCN(C(=O)c3c(Cl)cccc3Cl)CC2)c1F)[S+](C)(=O)[O-]	.	.	79.4µM*	.	?
COc1cccc(Nc2csc(CN3CCCC(C)(NC(C)=O)C3)c2)c1 (stereo not given)	-5.0%[70.6 µM]	i	?	?	?
COc1ccc(-c2nc(C(C)C)nc3c2CCN(C(=O)c2cccc(Cl)c2)CC3)cc1	-19.6%	-9.0%	?	i	44.7µM*
O=C(NCCc1cnc[nH]1)c1nc(-c2ccccc2)cc2[nH]ccc12	-12.8%[70.6 µM]	0.9%[88.5 µM]	?	i	?
COCCC1(NC(=O)C2CC2)CCN(C(=O)C2CC2)CC1	4.7%	-9.9%	-1.3%	i	-2.9%
Cc1ccc(-c2cc(N3CCCN(C(=O)c4ccsc4)CC3)n[nH]2)cc1C	0.9%	-18.5%	?	i	?
CSCCNC(=O)c1cc(-c2ccc([S+](C)(=O)[O-])cc2)c2cccn2n1	.	i	?	.	?
COc1ccc(-c2ccnc(N[C@H]3CO[C@H]4[C@@H]3OC[C@@H]4NC(=O)Nc3cccc(C(F)(F)F)c3)n2)cc1	-5.3%	-5.6%	39.8µM*	i	39.8µM*
CCN(CCNC(=O)C1CCN(c2cn[nH]c(=O)c2)C1)Cc1ccccc1 (stereo not given)	2.4%	1.3%	1.7%	i	-4.1%
C=CCOc1c(OC)ccc2c1CN(CC)C(=O)CCN2CC(O)COc1ccc(OC)cc1 (stereo not given)	.	.	39.8µM*	.	?
O=C(NC1CCN(c2nccc(Nc3ccccc3Cl)n2)CC1)c1cccc(Cl)c1	.	i	?	.	?
COCCNc1ncc(-c2ccc(NC(C)=O)cc2)c2c1OCC2	4.8%[70.6 µM]	i	?	i	?
COCCN1Cc2nc(-c3cnn(Cc4ccccc4)c3)ccc2OCC1=O	-18.1%[70.6 µM]	-2.4%[88.5 µM]	?	i	44.7µM*
Cc1ccc(-c2ncc3c(n2)OCCN(c2ccccc2)C3=O)cc1F	7.08µM*	i	?	?	?
O=C(NCCc1ccccc1)C1CCCN(c2nccc(Nc3ccccc3F)n2)C1 (stereo not given)	.	i	?	.	22.4µM*
CCOC(=O)Nc1ccc(NCc2ccc(F)cc2)nc1N	.	10µM*!	.	.	.
CCOC(=O)CC1CCCCN1S(=O)(=O)c1cc(F)ccc1F (stereo not given)	4.0%	-43.3%	-23.0%	i	-8.1%
CC1=C(C(=O)OC(C)C)C(c2ccc([N+](=O)[O-])cc2)N2C(CC(=O)N3CCCC3)=CSC2=N1 (stereo not given)	?	i	?	i	-10.7%
Cc1ccc(Nc2ccnc(N3CCCC3C(=O)N3CCCCC3)n2)cc1 (stereo not given)	.	i	?	.	?
Cc1cccc(OCC2(CNCC3CC3)C[C@@H](O)[C@@H](O)C2)n1 (stereo not given in full)	0.8%[70.6 µM]	2.7%[88.5 µM]	i	i	i
C[C@@]12CO[C@@H](COc3ccccc3)O[C@@H]1CC[C@]1(C)C2CC[C@@H](O)[C@H]1CC(=O)NCc1cc(F)cc(F)c1 (stereo not given in full)	?	-7.1%	28.2µM*	i	?
CC(C)(C)c1[nH]nc2c1C(c1ccnc3ccccc13)CC(=O)N2 (stereo not given)	-4.9%	0.6%	-7.9%	i	31.6µM*
CC(=O)c1cccc(NC(=O)Cn2c(-c3ccccc3)nc(C)cc2=O)c1	-2.4%	i	?	i	-11.9%
COc1ccc(CC(=O)N2CCc3cn(C)c4cccc(c34)C2)cc1	3.9%	i	?	i	?
CCc1ccc(CNC(=O)C2CCN(C(=O)c3ncn4c3COC(c3ccc(F)cc3)C4)CC2)cc1 (stereo not given)	0.0%	i	-16.3%	?	-11.4%
SMILES	NPR1 antag	GPT2 inhibitor	HEK cytotox	FLuc inh	NIH3T3 tox
Cc1ccc(C(=O)N2C(C(=O)NC(C)C)COC23CCN(C(=O)c2ccccc2F)CC3)cc1 (stereo not given)	-1.2%	-2.6%	-13.6%	i	?
Cc1cc2nc3n(c(=O)c2n1CC(=O)NC1CCc2ccccc21)CCCC3 (stereo not given)	-15.9%	i	?	i	-29.1%
O=C1Cc2c(-c3ccccc3Oc3ccccc3)n[nH]c2CN1CC1CCOCC1	-24.0%[70.6 µM]	-7.5%[88.5 µM]	-25.9%[172 µM]	i	?
COCCn1c2c(c(=O)n1-c1ccccc1)CCN(C(=O)c1nc3ccccc3[nH]1)C2	-9.8%[70.6 µM]	-9.2%[88.5 µM]	-9.0%[172 µM]	i	89.1µM*
COc1ccc(Nc2ccnc(N3CCN(C(=O)c4ccc(C)cc4)CC3)n2)cc1	.	-1.3%	12.6µM*	.	31.6µM*
Cc1cc(C)cc(NC(=O)N2c3ccccc3CC2c2noc(C3CCOCC3)n2)c1 (stereo not given)	-7.3%	-6.3%	-26.3%	39.8µM*	-25.4%
CCN1CCC2(CCC1=O)CN(Cc1ccc(C)c3ccccc13)CCN2C (stereo not given)	4.6%	-5.2%[11.5 µM]	79.4µM*	i	-11.4%
O=C(Nc1ccccc1)N[C@H]1CO[C@H]2[C@@H]1OC[C@H]2OC(=O)Nc1ccccc1	-3.1%[70.6 µM]	-3.5%[88.5 µM]	?	44.7µM*	-32.2%[174 µM]
Nc1nc2ccc(OC(F)(F)F)cc2s1	.	-12.4%	.	.	.
COC1CCN(C(=O)Cc2c[nH]c3ncc(-c4ccccc4)cc23)CC1	-3.0%[70.6 µM]	i	-1.3%[172 µM]	?	?
O=C(Cc1c[nH]c2ncc(-c3ccncc3)cc12)NCc1cccnc1	3.5%[70.6 µM]	3.1%[88.5 µM]	?	i	79.4µM*
NCc1ccccc1-c1ccc(OC(F)(F)F)cc1	.	i	56.2µM*	.	?
COCCC(=O)Nc1cccnc1OC1CCN(C)C1 (stereo not given)	1.9%	i	-2.7%	i	i
O=C(C1CCOCC1)N1CCC(Oc2ccccc2-c2nc(-c3ccccc3)no2)C1 (stereo not given)	2.0%	i	31.6µM*	i	?
CCS(=O)(=O)c1ncc(CN(C)Cc2ccc3nonc3c2)n1CCc1ccccc1	-0.5%	-5.0%	22.4µM*	i	-21.3%
O=C(NCCC1CCCCC1)C1CCCN(Cc2cccc(-c3ccsc3)c2)C1 (stereo not given)	.	.	44.7µM*	.	?
N[C@H]1CCN2C(=O)c3cc(-c4ccc(Cl)cc4)ccc3NC(=O)[C@@H]2C1	0.1%[70.6 µM]	i	39.8µM*	i	31.6µM*
O=[S+]([O-])(NCC1CN(Cc2ccc3[nH]ccc3c2)CC12CN(c1ccccc1)C2)c1ccccc1 (stereo not given)	2.8%	?	22.4µM*	i	22.4µM*
COc1ccc(C(=O)N[C@@H]2CN(Cc3ccccc3)C[C@H]2CO)cn1	4.0%	i	28.2µM*	i	?

Bioassay records deposited in PubChem by National Center for Advancing Translational Sciences (NCATS).
